PubChem BioAssay AID1159580 (chemical genetic matrix, 2015)
About 2,000 (36%) of roughly 5,500 compounds were called active. Another 18% or so got no clear call; they are omitted. No stated cut-off is given here; in the data, active means normalized growth mostly below about 0.91 (no sharp cut-off); inconclusive means no clear call, values can overlap the other calls; inactive means mostly above about 0.92. The list shows a part of the results.

Assay: chemical genetic growth profiling, strain panel (AID 1159580);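 further: tested at 20 µM; growth read once vehicle control cultures reached saturation at 30 °C; 1 = growth at the plate median or of vehicle wells; lower values mean less growth of the strain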
Settings: growth OD

Measured: normalized growth

COC(=O)NC(=S)Nc1ccccc1NC(=S)NC(=O)OC
inactive: S. cerevisiae deletion strains, locus YJR075W, strain HOC1, active compounds read low 1.01 | S. cerevisiae deletion strains, locus YKL009W, strain mrt4, active compounds read low 0.995 | S. cerevisiae deletion strains, locus YKL068W, active compounds read low 0.996 | S. cerevisiae deletion strains, locus YKL085W, strain MDH1 (second series), active compounds read low 1 | S. cerevisiae deletion strains, locus YKL085W, strain MDH1, active compounds read low 1 | S. cerevisiae deletion strains, locus YKL160W, strain elf1, active compounds read low 0.952 | S. cerevisiae deletion strains, locus YKL190W, strain CNB1, active compounds read low 1.01 | S. cerevisiae deletion strains, locus YKR001C, strain vps1, active compounds read low 0.991 | S. cerevisiae deletion strains, locus YKR026C, strain gcn3, active compounds read low 0.974 | S. cerevisiae deletion strains, locus YKR091W, strain srl3, active compounds read low 0.97 | S. cerevisiae deletion strains, locus YLL001W, strain dnm1, active compounds read low 0.972 | S. cerevisiae deletion strains, locus YLL026W, active compounds read low 0.981 | S. cerevisiae deletion strains, locus YLL041C, strain sdh2, active compounds read low 0.978 | S. cerevisiae deletion strains, locus YLR027C, strain aat2, active compounds read low 0.975 | S. cerevisiae deletion strains, locus YLR039C, strain RIC1, active compounds read low 1.02 | S. cerevisiae deletion strains, locus YLR058C, strain SHM2, active compounds read low 1 | S. cerevisiae deletion strains, locus YLR102C, strain apc9, active compounds read low 1.01 | S. cerevisiae deletion strains, locus YLR113W, strain HOG1, active compounds read low 0.983 | S. cerevisiae deletion strains, locus YLR221C, strain rsa3, active compounds read low 0.974 | S. cerevisiae deletion strains, locus YLR258W, strain gsy2, active compounds read low 0.985 | S. cerevisiae deletion strains, locus YLR262C, strain YPT6 (second series), active compounds read low 0.987 | S. cerevisiae deletion strains, locus YLR262C, strain YPT6, active compounds read low 0.989 | S. cerevisiae deletion strains, locus YLR268W, strain sec22, active compounds read low 1.07 | S. cerevisiae deletion strains, locus YLR330W, strain CHS5, active compounds read low 1 | S. cerevisiae deletion strains, locus YLR342W, strain FKS1 (second series), active compounds read low 0.988 | S. cerevisiae deletion strains, locus YLR342W, strain FKS1, active compounds read low 0.97 | S. cerevisiae deletion strains, locus YLR357W, strain rsc2, active compounds read low 0.92 | S. cerevisiae deletion strains, locus YLR370C, strain arc18, active compounds read low 0.98 | S. cerevisiae deletion strains, locus YLR371W, strain rom2, active compounds read low 1.02 | S. cerevisiae deletion strains, locus YLR384C, strain iki3, active compounds read low 0.964 | S. cerevisiae deletion strains, locus YLR418C, strain cdc73, active compounds read low 0.972 | S. cerevisiae deletion strains, locus YML016C, strain PPZ1, active compounds read low 1 | S. cerevisiae deletion strains, locus YML032C, strain rad52, active compounds read low 1.05 | S. cerevisiae deletion strains, locus YML120C, strain ndi1, active compounds read low 0.97 | S. cerevisiae deletion strains, locus YML124C, strain tub3, active compounds read low 1 | S. cerevisiae deletion strains, locus YMR058W, strain fet3, active compounds read low 0.957 | S. cerevisiae deletion strains, locus YMR078C, strain ctf18, active compounds read low 1.02 | S. cerevisiae deletion strains, locus YMR125W, strain sto1, active compounds read low 0.974 | S. cerevisiae deletion strains, locus YMR129W, active compounds read low 0.98 | S. cerevisiae deletion strains, locus YMR205C, strain PFK2, active compounds read low 0.97 | S. cerevisiae deletion strains, locus YMR223W, strain ubp8, active compounds read low 0.978 | S. cerevisiae deletion strains, locus YMR231W, strain pep5, active compounds read low 0.993 | S. cerevisiae deletion strains, locus YMR263W, strain SAP30, active compounds read low 1.02 | S. cerevisiae deletion strains, locus YMR307W, strain GAS1, active compounds read low 0.983 | S. cerevisiae deletion strains, locus YNL067W, strain RPL9B, active compounds read low 1.02 | S. cerevisiae deletion strains, locus YNL128W, strain TEP1, active compounds read low 1.01 | S. cerevisiae deletion strains, locus YNL153C, strain GIM3, active compounds read low 0.99 | S. cerevisiae deletion strains, locus YNL183C, strain NPR1, active compounds read low 0.902 | S. cerevisiae deletion strains, locus YNL209W, strain ssb2, active compounds read low 1.01 | S. cerevisiae deletion strains, locus YNL233W, strain BNI4, active compounds read low 1.03 | S. cerevisiae deletion strains, locus YNL248C, strain rpa49, active compounds read low 0.93 | S. cerevisiae deletion strains, locus YNL250W, strain rad50, active compounds read low 0.989 | S. cerevisiae deletion strains, locus YNL271C, strain bni1, active compounds read low 1.01 | S. cerevisiae deletion strains, locus YNL298W, strain CLA4, active compounds read low 0.978 | S. cerevisiae deletion strains, locus YNL307C, strain MCK1, active compounds read low 0.986 | S. cerevisiae deletion strains, locus YNL322C, strain KRE1 (second series), active compounds read low 0.985 | S. cerevisiae deletion strains, locus YNL322C, strain KRE1, active compounds read low 0.998 | S. cerevisiae deletion strains, locus YNR049C, strain mso1, active compounds read low 0.99 | S. cerevisiae deletion strains, locus YNR052C, strain pop2, active compounds read low 1.01 | S. cerevisiae deletion strains, locus YOL006C, strain TOP1, active compounds read low 1.09 | S. cerevisiae deletion strains, locus YOL012C, strain htz1 1.25 | S. cerevisiae deletion strains, locus YOL147C, strain pex11, active compounds read low 1.01 | S. cerevisiae deletion strains, locus YOR001W, strain rrp6, active compounds read low 0.986 | S. cerevisiae deletion strains, locus YOR061W, strain CKA2, active compounds read low 1.01 | S. cerevisiae deletion strains, locus YOR069W, strain VPS5, active compounds read low 1.01 | S. cerevisiae deletion strains, locus YOR070C, strain gyp1, active compounds read low 0.985 | S. cerevisiae deletion strains, locus YOR080W, strain dia2, active compounds read low 1.01 | S. cerevisiae deletion strains, locus YOR083W, strain WHI5, active compounds read low 0.97 | S. cerevisiae deletion strains, locus YOR106W, strain vam3, active compounds read low 0.887 | S. cerevisiae deletion strains, locus YOR136W, strain idh2, active compounds read low 0.999 | S. cerevisiae deletion strains, locus YOR144C, strain elg1, active compounds read low 1.01 | S. cerevisiae deletion strains, locus YOR184W, strain ser1, active compounds read low 1.01 | S. cerevisiae deletion strains, locus YOR231W, strain MKK1, active compounds read low 0.986 | S. cerevisiae deletion strains, locus YOR265W, strain rbl2, active compounds read low 1 | S. cerevisiae deletion strains, locus YOR270C, strain vph1, active compounds read low 0.858 | S. cerevisiae deletion strains, locus YOR290C, strain snf2, active compounds read low 0.959 | S. cerevisiae deletion strains, locus YOR316C, strain cot1, active compounds read low 1.01 | S. cerevisiae deletion strains, locus YPL051W, strain arl3, active compounds read low 0.957 | S. cerevisiae deletion strains, locus YPL055C, strain LGE1, active compounds read low 0.98 | S. cerevisiae deletion strains, locus YPL078C, strain atp4, active compounds read low 0.989 | S. cerevisiae deletion strains, locus YPL106C, strain sse1, active compounds read low 0.998 | S. cerevisiae deletion strains, locus YPL240C, strain hsp82, active compounds read low 1 | S. cerevisiae deletion strains, locus YPL241C, strain CIN2, active compounds read low 1.01 | S. cerevisiae deletion strains, locus YPL256C, strain CLN2, active compounds read low 1.01 | S. cerevisiae deletion strains, locus YPR119W, strain clb2, active compounds read low 1.02 | S. cerevisiae deletion strains, locus YPR141C, strain kar3, active compounds read low 0.994 | S. cerevisiae deletion strains, locus YPR163C, strain tif3, active compounds read low 1.03 | S. cerevisiae deletion strains, locus YPR167C, strain met16, active compounds read low 1.01 | S. cerevisiae deletion strains, strain wtn01, active compounds read low 1.02 | S. cerevisiae strains, strain wild type, active compounds read low 0.996
active: S. cerevisiae deletion strains, locus YLR320W, strain mms22, active compounds read low 0.856 | S. cerevisiae deletion strains, locus YNL071W, strain lat1, active compounds read low 0.772
